# Records with an inconclusive call do not appear. Active and inactive are the calls of the source. Unless noted, the call rests on the fitted dose curve; in most records, active means well fitted curve in the direction sought with a large enough effect; inconclusive means small, poorly fitted or top-dose-only effect, or another doubt; inactive means no such curve, though single readings can be large; an effect the other way counts as inactive or inconclusive.
# Key:
# [1] = target: Catechol O-methyltransferase (Homo sapiens) (UniProt P21964); assay: Confirmatory Screen for Target Class Profiling of Small Molecule Inhibitors of Methyltransferases (AID 1745852; calls by dose curve; further: potency means the concentration at half of the fitted maximal effect; on activity change, negative = inhibition: on the % scale 0 is the no-effect control and ±100 the full control effect); details: MTase-Glo luminescence, SAH detection, recombinant enzyme; measured here: COMT max response; stronger effect = lower value
# Catechol O-methyltransferase (Homo sapiens), sequence (P21964 whole entry, looked up): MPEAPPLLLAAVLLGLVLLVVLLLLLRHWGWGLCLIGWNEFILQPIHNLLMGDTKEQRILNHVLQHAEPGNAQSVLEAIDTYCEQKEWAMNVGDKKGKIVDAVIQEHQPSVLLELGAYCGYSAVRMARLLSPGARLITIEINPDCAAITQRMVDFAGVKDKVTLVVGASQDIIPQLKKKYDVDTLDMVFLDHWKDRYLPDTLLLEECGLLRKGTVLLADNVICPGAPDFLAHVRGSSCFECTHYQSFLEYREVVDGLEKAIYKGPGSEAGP
# [2] = target: Guanidinoacetate N-methyltransferase (Homo sapiens) (UniProt Q14353); assay: as above; details: MTase-Glo luminescence, SAH detection, recombinant enzyme; activity change, negative = inhibition: at 57.3 µM (top of the series) unless noted
# [3] = target: Nicotinamide N-methyltransferase (Homo sapiens) (UniProt P40261); assay: as above; details: MTase-Glo luminescence, SAH detection, recombinant enzyme; measured here: NNMT max response; stronger effect = lower value
# Nicotinamide N-methyltransferase (Homo sapiens), sequence (P40261 whole entry, looked up): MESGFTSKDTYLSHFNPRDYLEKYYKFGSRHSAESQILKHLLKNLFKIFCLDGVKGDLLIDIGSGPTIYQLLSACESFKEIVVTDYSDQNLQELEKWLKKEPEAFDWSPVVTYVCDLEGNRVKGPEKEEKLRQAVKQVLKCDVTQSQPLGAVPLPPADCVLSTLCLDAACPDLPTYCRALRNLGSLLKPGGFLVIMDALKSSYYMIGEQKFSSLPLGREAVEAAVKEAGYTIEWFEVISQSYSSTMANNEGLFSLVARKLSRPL
# [4] = target: Phenylethanolamine N-methyltransferase (Homo sapiens) (UniProt P11086); assay: as above; details: MTase-Glo luminescence, SAH detection, recombinant enzyme; measured here: PNMT max response; stronger effect = lower value
# Phenylethanolamine N-methyltransferase (Homo sapiens), sequence (P11086 whole entry, looked up): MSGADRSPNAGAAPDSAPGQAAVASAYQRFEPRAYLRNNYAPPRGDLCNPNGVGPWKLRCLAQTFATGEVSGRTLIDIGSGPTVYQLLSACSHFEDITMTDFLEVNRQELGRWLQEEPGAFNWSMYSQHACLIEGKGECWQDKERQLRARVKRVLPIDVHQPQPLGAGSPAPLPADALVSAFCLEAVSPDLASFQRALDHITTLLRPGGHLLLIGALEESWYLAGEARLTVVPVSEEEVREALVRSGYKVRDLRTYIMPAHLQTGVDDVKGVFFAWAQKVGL
# [5] = target: Rap guanine nucleotide exchange factor 3 (Homo sapiens) (UniProt O95398); assay: Confirmatory qHTS for antagonist of cAMP-regulated guanine nucleotide exchange factor 3 (EPAC1) (AID 1645880); details: EPAC1 Rap1B-BODIPY-GDP exchange, fluorescence; further: potency means the concentration at half of the fitted maximal effect; nearly all actives have a fitted effect of over 55% in size
# Rap guanine nucleotide exchange factor 3 (Homo sapiens), sequence (O95398 whole entry, looked up): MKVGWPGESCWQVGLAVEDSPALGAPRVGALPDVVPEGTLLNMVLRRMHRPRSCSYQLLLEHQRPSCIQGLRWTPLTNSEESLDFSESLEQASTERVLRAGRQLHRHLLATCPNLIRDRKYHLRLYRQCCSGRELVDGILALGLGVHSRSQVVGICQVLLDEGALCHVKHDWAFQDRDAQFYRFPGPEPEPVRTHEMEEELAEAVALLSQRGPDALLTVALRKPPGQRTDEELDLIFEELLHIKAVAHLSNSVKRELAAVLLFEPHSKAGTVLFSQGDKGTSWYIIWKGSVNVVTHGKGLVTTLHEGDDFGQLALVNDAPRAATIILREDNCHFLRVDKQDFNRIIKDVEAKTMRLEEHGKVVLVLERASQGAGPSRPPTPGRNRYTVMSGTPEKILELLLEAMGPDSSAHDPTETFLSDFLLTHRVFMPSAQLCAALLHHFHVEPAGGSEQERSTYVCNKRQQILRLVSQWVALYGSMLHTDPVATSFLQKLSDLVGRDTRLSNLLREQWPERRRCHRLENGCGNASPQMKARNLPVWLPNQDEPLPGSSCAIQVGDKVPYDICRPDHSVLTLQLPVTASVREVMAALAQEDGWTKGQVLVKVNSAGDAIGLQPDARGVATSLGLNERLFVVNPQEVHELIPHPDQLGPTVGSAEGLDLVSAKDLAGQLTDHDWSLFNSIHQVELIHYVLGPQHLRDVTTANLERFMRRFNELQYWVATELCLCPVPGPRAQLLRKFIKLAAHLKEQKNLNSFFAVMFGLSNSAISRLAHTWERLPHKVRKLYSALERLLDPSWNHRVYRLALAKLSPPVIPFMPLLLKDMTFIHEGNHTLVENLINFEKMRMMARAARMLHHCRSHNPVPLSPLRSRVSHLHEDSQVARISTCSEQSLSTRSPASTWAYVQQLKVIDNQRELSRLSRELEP
# Summary of the method: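 Nucleotide exchange uses 100 nM EPAC1, 250 nM RAP1B-BODIPY-GDP and 50 uM GDP, with compounds in a concentration-titration series. After 5 min at room temperature, fluorescence (480 nm ex/540 nm em) is read every 5 min for 30 min. Data are normalized to control ATA and DMSO.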
# [6] = target: Rap guanine nucleotide exchange factor 3 (Homo sapiens) (UniProt O95398); assay: Confirmatory qHTS for agonist of cAMP-regulated guanine nucleotide exchange factor 3 (EPAC1) (AID 1645881); details: EPAC1 Rap1B BODIPY-GDP exchange fluorescence, 100% = cAMP control response; series mostly up to 154 µM;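 further: EPAC1 catalysed release of BODIPY-GDP from Rap1B seen as fluorescence loss; nearly all actives have a fitted effect of over 75% in size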
# [7] = target: Rap guanine nucleotide exchange factor 4 (Homo sapiens) (UniProt Q8WZA2); assay: Confirmatory qHTS for agonist of cAMP-regulated guanine nucleotide exchange factor 4 (EPAC2) (AID 1645884); details: EPAC2 GEF activity, Rap1B-BODIPY-GDP fluorescence, percent relative to cAMP agonist control; series mostly up to 154 µM;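 further: nucleotide exchange releases bodipy-GDP from Rap1 and this lowers its fluorescence; on the % scale 0 is the no-effect control and ±100 the full control effect; nearly all actives have a fitted effect of over 65% in size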
# Rap guanine nucleotide exchange factor 4 (Homo sapiens), sequence (Q8WZA2 whole entry, looked up): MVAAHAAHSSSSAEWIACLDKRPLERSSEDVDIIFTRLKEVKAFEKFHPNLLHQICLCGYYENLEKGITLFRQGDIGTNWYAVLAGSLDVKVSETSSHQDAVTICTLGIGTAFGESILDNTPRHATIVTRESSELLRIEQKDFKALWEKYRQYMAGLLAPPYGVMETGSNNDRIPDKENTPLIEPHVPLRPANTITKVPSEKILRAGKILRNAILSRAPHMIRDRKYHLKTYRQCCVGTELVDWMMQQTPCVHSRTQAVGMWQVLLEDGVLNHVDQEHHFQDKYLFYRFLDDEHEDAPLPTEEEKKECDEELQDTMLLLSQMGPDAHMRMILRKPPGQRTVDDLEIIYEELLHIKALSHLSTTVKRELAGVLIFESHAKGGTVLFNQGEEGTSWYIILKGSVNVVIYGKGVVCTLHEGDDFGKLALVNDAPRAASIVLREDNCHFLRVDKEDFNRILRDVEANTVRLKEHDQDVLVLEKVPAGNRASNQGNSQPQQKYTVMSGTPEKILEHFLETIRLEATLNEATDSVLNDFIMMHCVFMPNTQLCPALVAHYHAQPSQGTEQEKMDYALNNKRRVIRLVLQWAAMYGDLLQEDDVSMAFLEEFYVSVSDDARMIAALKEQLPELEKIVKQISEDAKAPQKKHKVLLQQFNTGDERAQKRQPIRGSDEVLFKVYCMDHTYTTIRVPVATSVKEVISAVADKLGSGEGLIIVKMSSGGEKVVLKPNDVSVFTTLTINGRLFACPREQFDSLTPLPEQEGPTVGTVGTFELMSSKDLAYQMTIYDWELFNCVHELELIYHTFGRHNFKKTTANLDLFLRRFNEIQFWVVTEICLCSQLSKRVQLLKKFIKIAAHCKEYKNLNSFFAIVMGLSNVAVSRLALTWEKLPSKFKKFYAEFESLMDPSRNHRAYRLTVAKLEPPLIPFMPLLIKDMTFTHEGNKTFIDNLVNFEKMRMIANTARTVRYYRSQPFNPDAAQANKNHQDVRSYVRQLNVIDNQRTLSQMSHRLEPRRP
# [8] = target: Rap guanine nucleotide exchange factor 4 (Homo sapiens) (UniProt Q8WZA2); assay: Confirmatory qHTS for antagonist of cAMP-regulated guanine nucleotide exchange factor 4 (EPAC2) (AID 1645885); details: EPAC2 Rap1B-BODIPY-GDP exchange fluorescence, biochemical; series mostly up to 12.7 µM; further: nearly all actives have a fitted effect of over 25% in size; on activity change, negative = inhibition: on the % scale 0 is the no-effect control and ±100 the full control effect
# [9] = target: Rap guanine nucleotide exchange factor 3 (Homo sapiens) (UniProt O95398); assay: Counterscreen qHTS for antagonist of cAMP-regulated guanine nucleotide exchange factor 3 (EPAC1) (AID 1645888); details: Rap1B-BODIPY-GDP nucleotide exchange, fluorescence; series mostly up to 154 µM;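 further: fluorescence loss as bound BODIPY-GDP is released from Rap1B; % of control where 0% means no effect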
# Excerpt: Assay Provider (PI): Xiaodong Cheng Ph.D. The University of Texas Medical Branch, […], TX MLPCN Grant: NS066510 In multi-cellular eukaryotic organisms, the effects of cAMP are transduced by two ubiquitously-expressed intracellular cAMP receptors, the classic protein kinase A/cAMP-dependent protein kinase (PKA/cAPK) and the more recently discovered exchange protein directly activated by cAMP/cAMP-regulated guanine nucleotide exchange factor (EPAC/cAMP-GEF). Both PKA and EPAC are ubiquitously expressed in all tissues, and an increase in intracellular cAMP levels will lead to the activation of both PKA and EPAC. Therefore, careful dissections of the individual role and relative contribution of EPAC and PKA within the overall cAMP signaling in various model systems are critical for further elucidating the mechanism of cAMP signaling. To date no EPAC-specific antagonists and agonist, as well as isoform-specific agonists have been reported, and developing EPAC-specific pharmacological probes to determine the physiological functions that EPAC play in the overall cAMP-mediated signaling remains a major challenge within the research field. Furthermore, identified regulators of EPAC may lead to new mechanism-based therapeutic strategies specifically targeting the EPAC / cAMP-signaling components as EPAC has been implicated to play important roles in major human pathological conditions such as diabetes, heart disease, and cancer. This qHTS will be used to screen the Molecular Libraries Small Molecule Repository (MLSMR) as a concentration-titration series using the NCGC unique quantitative screening (qHTS) platform to find activators for EPAC1. In addition, this assay will also be used as a counterscreen for the EPAC2 qHTS. This fluorescent based assay is developed and validated for EPAC1 that measures exchange using EPAC effector Rap1 complex with BODIPY-GDP, a GDP analog with a tethered fluorophores. Activators are identified by monitoring the change in fluorescence signal as the exchanged free BODIPY-GDP has a reduced fluorescence compared to Rap1-bound BODIPY-GDP. Increase in signal (activation) is the desired outcome for the EPAC1 agonist while no activity in this assay is desired for the EPAC2 agonist counterscreen. Reference: [1] de Rooij, J., Zwartkruis, F. J., Verheijen, M. H., Cool, R. H., Nijman, S. M., Wittinghofer, A., and Bos, J.L. (1998) Nature 396, 474-477. […]
# EPAC1 Counterscreen PROTOCOL TABLE SEQUENCE No. (e.g., 1, 2, 3, etc.); […] […] Fluorescence. (Read 1), Ex/Em = 480 nm / 540 nm. […] Fluorescence. (Read 2), Ex/Em = 480 nm/ 540 nm. […] Fluorescence. (Read 3), Ex/Em = 480 nm / 540 nm. […] Fluorescence. (Read 4), Ex/Em = 480 nm / 540 nm. […]
# [10] = target: Rap guanine nucleotide exchange factor 3 (Homo sapiens) (UniProt O95398); assay: Counterscreen qHTS for agonist of cAMP-regulated guanine nucleotide exchange factor 3 (EPAC1) (AID 1645889); details: EPAC1 Rap1B-BODIPY-GDP exchange, fluorescence; series mostly up to 154 µM; further: % of control where 0% means no effect; nearly all actives have a fitted effect of over 40% in size
# Summary of the method: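 Rap1B-BODIPY-GDP 250 nM + GDP 50 uM; cpds 7-pt, final 9.74 nM–152 uM (activator mode) or from 7.32 nM upwards (inhibitor mode); RT; FI 480/540 nm at 5 and 30 min, then ± cAMP, reread.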
structure (smiles),measurement,setting,value
CC(C)(O)C1CC=C(C(=O)OC[C@H]2O[C@@H](Oc3cc(C(=O)O)cc(O)c3O)[C@H](O)[C@@H](O)[C@@H]2O)CC1 (stereo partly specified),activity,[1],-82.4%
same,"activity change, negative = inhibition",[2],-6.92% [at 29.8 µM]
same,activity,[3],-6.11%
same,activity,[4],-6.07%
O=C(O)CC1(O)C(=O)Nc2ccccc21 (stereo unspecified),activity,[1],0%
same,"activity change, negative = inhibition",[2],0% [at 85.7 µM]
same,activity,[3],4.18%
same,activity,[4],-0.0725%
O=C(/C=C/c1ccc(O)cc1)OC[C@@]1(O)C=C[C@@H]2C(C(=O)O)=CO[C@@H](O[C@@H]3O[C@H](CO)[C@@H](O)[C@H](O)[C@H]3O)[C@@H]21,activity,[1],-58.3%
same,"activity change, negative = inhibition",[2],0.0203% [at 29.8 µM]
same,activity,[3],-1.35%
same,activity,[4],0.204%
CC1(C)C2CCC1(C)C(OC(=O)C(O)(CC(=O)O)CC(=O)O)C2 (stereo unspecified),activity,[1],-73.1%
same,"activity change, negative = inhibition",[2],0%
same,activity,[3],1.63%
same,activity,[4],2.73%
N#Cc1cccc(-c2c[nH]c3ncnc(N4CCOCC4)c23)c1,activity,[1],-74.9%
same,Potency,[2],24.1 µM (active)
same,activity,[3],-64.5%
same,activity,[4],-72.3%
O=C(O)CC1CCC(c2ccc(-c3ccc(Nc4ccc(C(F)(F)F)nc4)cn3)cc2)CC1 (stereo unspecified),activity,[1],-2.38%
same,"activity change, negative = inhibition",[2],0.046%
same,activity,[3],-13.8%
same,activity,[4],-3.22%
Cc1ccc([C@@H]2CC=C(C(=O)O)[C@H](c3ccc(C(C)(C)C)cc3)N2S(=O)(=O)c2ccc(C)cc2)cc1,Potency,[5],50.1 µM (active)
same,outcome,[6],inactive
same,activation,[7],5.81% [at 17.1 µM] (inactive)
same,outcome,[8],inactive
same,"activity change, negative = inhibition",[9],-12.2% [at 30.8 µM] (inactive)
same,activation,[10],14.8% [at 30.8 µM] (inactive)
COc1cc(C2Oc3c(OC)cc(CCCO)cc3C2CO)ccc1O (stereo unspecified),activity,[1],-80.9%
same,"activity change, negative = inhibition",[2],-2.79%
same,activity,[3],-9.4%
same,activity,[4],-8.69%
Cc1cc(C)c2nc(-c3ccccn3)cc(C(=O)Nc3ccc(S(=O)(=O)Nc4onc(C)c4C)cc3)c2c1,outcome,[6],inactive
same,outcome,[7],inactive
same,outcome,[8],inactive; activator; fitted 7.5686 uM
same,outcome,[9],inactive
COc1cc(/C=C/C(=O)OC[C@H]2O[C@@H](OC3OC=C(C(=O)O)C4C(O)CC(C)(O)C34)[C@H](O)[C@@H](O)[C@@H]2O)cc(OC)c1O (stereo partly specified),activity,[1],-54.7%
same,"activity change, negative = inhibition",[2],-2.09% [at 19.1 µM]
same,activity,[3],0.931%
same,activity,[4],-3.81%
O=C(/C=C/c1ccccc1)OC[C@H]1O[C@@H](OC(=O)c2cc(O)c(O)c(O)c2)[C@H](O)[C@@H](O)[C@@H]1O,activity,[1],-76.6%
same,"activity change, negative = inhibition",[2],-1.37% [at 29.8 µM]
same,activity,[3],-4.41%
same,activity,[4],-0.813%
OC[C@H]1O[C@@H](OCCc2ccccc2)[C@H](O[C@@H]2OC[C@@H](O)[C@H](O)[C@H]2O)[C@@H](O)[C@@H]1O,activity,[1],-76.4%
same,"activity change, negative = inhibition",[2],0% [at 29.8 µM]
same,activity,[3],3.88%
same,activity,[4],-1.31%
COc1cnc(-c2ccc(Cn3c(CC(C)(C)C(=O)O)c(SC(C)(C)C)c4cc(OC[C@@H]5Cc6ccccc6N5C(C)=O)ccc43)cc2)nc1,activity,[1],-6.21%
same,"activity change, negative = inhibition",[2],-3.63%
same,activity,[3],-11.1%
same,activity,[4],-8.45%
CC1=CCC(O)C2(C)CCC3C(C)C(=O)OC3C12 (stereo unspecified),activity,[1],-77%
same,"activity change, negative = inhibition",[2],0%
same,activity,[3],2.91%
same,activity,[4],-2.6%
CC1CCCCCCCc2cc(O)cc(O)c2C(=O)O1 (stereo unspecified),activity,[1],-69.9%
same,Potency,[2],30.4 µM (active)
same,activity,[3],-60.9%
same,activity,[4],-64.4%
CC(=O)OC1CC(=O)C2(C)C3CC4=C(OC(C)CC4=O)OC3(C)CCC2C1(C)C (stereo unspecified),activity,[1],-40.9%
same,"activity change, negative = inhibition",[2],0.0637% [at 29.8 µM]
same,activity,[3],-81.2%
same,activity,[4],0.0652%
O=C(O)Cn1nnc(-c2ccc(CN(CCCCOc3ccc(CN4CCCC4)cc3)CCc3ccccc3)cc2)n1,activity,[1],-3.03%
same,"activity change, negative = inhibition",[2],0%
same,activity,[3],-1.13%
same,activity,[4],0.559%
CSC(=O)OCC1=C[C@@H]2OC(=O)C3=CO[C@@H](O[C@@H]4O[C@H](CO)[C@@H](O)[C@H](O)[C@H]4O)[C@H]1[C@@H]32,activity,[1],-58.6%
same,"activity change, negative = inhibition",[2],-9.29% [at 29.8 µM]
same,activity,[3],-7.9%
same,activity,[4],-7.61%
COc1c2cc(c(O[C@@H]3O[C@H](CO)[C@@H](O)[C@H](O)[C@H]3O)c1OC)CCCCC(O)CCc1ccc(O)c-2c1 (stereo partly specified),activity,[1],-87.3%
same,"activity change, negative = inhibition",[2],-7.96% [at 29.8 µM]
same,activity,[3],-5.32%
same,activity,[4],-8.72%
CCOc1ccc(-c2cc(NC(=O)c3c(F)cccc3F)c(C(=O)O)s2)cc1,Potency,[5],9.53 µM (active)
same,outcome,[6],inactive
same,outcome,[7],inactive
same,outcome,[8],inactive
same,outcome,[9],inactive
same,outcome,[10],inactive
same,activity,[1],-2.79%
same,"activity change, negative = inhibition",[2],0.993%
same,activity,[3],-5.18%
same,activity,[4],-2.03%
CCc1nnc(NS(=O)(=O)c2ccc(NC(=S)NC(=O)/C=C/c3ccc(F)cc3)cc2)s1,Potency,[5],37.9 µM (active)
same,outcome,[6],inactive
same,outcome,[7],inactive
same,outcome,[9],inactive
same,outcome,[10],inactive
O=C(NCC(=O)N1CCCC1)Nc1ccc2ccccc2c1,activity,[1],1.31%
same,"activity change, negative = inhibition",[2],-10.4%
same,activity,[3],-23%
same,activity,[4],-8.32%
COc1ccccc1CN[C@H]1CCCN[C@H]1c1ccccc1,activity,[1],0.295%
same,"activity change, negative = inhibition",[2],7.32%
same,activity,[3],-6.63%
same,activity,[4],-0.84%
